Measured values taken from PMC5540273 (PLoS ONE, 2017).

Test system: BRSK2
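Note: kd values determined as follow-up on hits from a single-replicate KINOMEscan panel screen.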

SMILES | Kd
COc1ccc(-c2coc3ccc(-c4nnc(C)o4)cc23)cc1 | > 10 µM
c1ccc(-c2ccnc3[nH]ccc23)cc1 [SB-693578] | > 10 µM
Cc1ccccc1Cn1ccn2c(=O)cc(N3CCOCC3)nc12 [GSK2269905] | > 10 µM
COc1cccc(NC(=O)Nc2ccc(C)c(-c3ccc(C(=O)Nc4ccncc4)cc3)c2)c1 [GSK1398474] | > 10 µM
O=c1cc(N2CCOCC2)nc2n(Cc3ccccc3F)ccn12 [GSK2297428] | > 10 µM

Test system: BUB1

SMILES | Kd
CSc1ccc(-c2nc3n(c2-c2ccncc2)CCC3)cc1 [SKF-105561] | 0.26 µM
COc1ccc2cc(-c3nc(-c4ccccc4C(C)C)[nH]c3-c3ccncc3)ccc2c1 [SB-660566] | 0.47 µM
Fc1ccc(-c2nc[nH]c2-c2ccncc2)cc1 [SB-217360] | 0.89 µM
COc1cc2ncnc(Nc3cccc(Br)c3)c2cc1OC.Cl [GI230329] | 0.13 µM
CCCCc1nn2ncccc2c1-c1ccnc(NC2CC2)n1 [GW684374] | 3.3 µM
CS(=O)(=O)Cc1ccc(Nc2nccc(-c3c(-c4cccc(NC(=O)C5CCCCC5)c4)nn4ncccc34)n2)cc1 [GSK350559] | 0.029 µM

Test system: CAMK2A

SMILES | Kd
COC(=O)c1cccc(NC(=O)NC2CCN(c3ccnc(Nc4ccc(OC)cc4)n3)C2)c1 (stereo not shown) [GSK1379746] | > 10 µM
O=C(Nc1n[nH]c2nc(-c3cccs3)c(Br)cc12)C1CC1 [SB-735297] | > 10 µM
Cc1ccc(NC(=O)c2ccc(Cl)cc2)cc1-c1ccc(C(=O)Nc2ccncc2)cc1 [GSK1398467] | > 10 µM
CNc1nc(-c2ccc3c(N)n[nH]c3c2)cc(N2C[C@@H](C(=O)Nc3ccccc3)CC[C@H]2C)n1 [GSK2298859] | > 10 µM

Test system: CAMK2B

SMILES | Kd
COC(=O)c1cccc(NC(=O)NC2CCN(c3ccnc(Nc4ccc(OC)cc4)n3)C2)c1 (stereo not shown) [GSK1379746] | > 10 µM
O=C(Nc1n[nH]c2nc(-c3cccs3)c(Br)cc12)C1CC1 [SB-735297] | > 10 µM
Cc1ccc(NC(=O)c2ccc(Cl)cc2)cc1-c1ccc(C(=O)Nc2ccncc2)cc1 [GSK1398467] | > 10 µM
CNc1nc(-c2ccc3c(N)n[nH]c3c2)cc(N2C[C@@H](C(=O)Nc3ccccc3)CC[C@H]2C)n1 [GSK2298859] | > 10 µM
